Several values for one entry are separate records, joined by “and”; a condition that tells them apart may be missing. Identical values can stand only once. About 83,000 compounds went through this panel and 20% of them were active in at least one assay; those are over-represented in the sample as a whole.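 Note: values are percent growth. 100 is the growth of untreated cells, values between 100 and 0 indicate rising inhibition; between -100 and 0 indicates cell death.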 Activity calls are given as the source filed them. The calls were made as follows: active = growth percent below 10; inactive = the rest.
Columns and labels:
Assay in all cases: NCI-60 one-dose screen, 48 h (100 = growth as untreated, 0 = no growth, -100 = all killed)
Settings in all cases: 10 µM
SR leukemia = tested on: SR leukemia
RPMI-8226 leukemia = tested on: RPMI-8226 leukemia
OVCAR-8 ovarian = tested on: OVCAR-8 ovarian
OVCAR-5 ovarian = tested on: OVCAR-5 ovarian
OVCAR-4 ovarian = tested on: OVCAR-4 ovarian
SK-OV-3 ovarian = tested on: SK-OV-3 ovarian
IGROV1 ovarian = tested on: IGROV1 ovarian
OVCAR-3 ovarian = tested on: OVCAR-3 ovarian
HS 578T breast = tested on: HS 578T breast
NCI/ADR-RES ovarian = tested on: NCI/ADR-RES ovarian
T-47D breast = tested on: T-47D breast
BT-549 breast = tested on: BT-549 breast
MDA-MB-435 melanoma = tested on: MDA-MB-435 melanoma
SW-620 colon = tested on: SW-620 colon
MCF7 breast = tested on: MCF7 breast
HCT-116 colon = tested on: HCT-116 colon
HCC-2998 colon = tested on: HCC-2998 colon
KM12 colon = tested on: KM12 colon
MDA-MB-468 breast = tested on: MDA-MB-468 breast

Measured: growth

O=c1[nH]c2ccc(Cl)cc2cc1CSc1ccc(Nc2nccc(-c3ccc4ccccc4c3)n2)cc1
inactive: SR leukemia 88% | RPMI-8226 leukemia 69.1% | OVCAR-5 ovarian 95% | SK-OV-3 ovarian 126% | IGROV1 ovarian 99.4% | HS 578T breast 66.2% | NCI/ADR-RES ovarian 59.8% | T-47D breast 100% | BT-549 breast 83.4% | MDA-MB-435 melanoma 84.7% | SW-620 colon 17.6% | MCF7 breast 29.2% | HCT-116 colon 55% | HCC-2998 colon 79.6% | KM12 colon 53% | MDA-MB-468 breast 15.2%
active: OVCAR-8 ovarian 9.55% | OVCAR-4 ovarian -25.7% | OVCAR-3 ovarian -1.45%

O=C(CNc1nc(-c2ccccc2)cs1)Nc1ccc(Cl)cc1[N+](=O)[O-]
active: SR leukemia 7.61% | RPMI-8226 leukemia 1.75% | OVCAR-5 ovarian -52.2% | SK-OV-3 ovarian -6.03% | IGROV1 ovarian 8.13% | OVCAR-3 ovarian -31.9% | HS 578T breast -18.3% | NCI/ADR-RES ovarian -30.7% | T-47D breast -32.6% | BT-549 breast -46.6% | MDA-MB-435 melanoma -5.51% | MCF7 breast -59.3% | HCT-116 colon -22.8% | HCC-2998 colon -93.4% | KM12 colon -0.339% | MDA-MB-468 breast -34.9%
inactive: OVCAR-8 ovarian 10.8% | OVCAR-4 ovarian 15.5%

Cc1ccc2nc(COc3ccc(C(=O)NNC(=S)NCCc4ccccc4)cc3)[nH]c2c1
inactive: SR leukemia 88.2% | RPMI-8226 leukemia 87.7% | OVCAR-8 ovarian 13.1% | OVCAR-5 ovarian 88.9% | SK-OV-3 ovarian 83.4% | IGROV1 ovarian 52.9% | OVCAR-3 ovarian 105% | HS 578T breast 41.1% | NCI/ADR-RES ovarian 75.4% | T-47D breast 74% | BT-549 breast 105% | MDA-MB-435 melanoma 98.5% | SW-620 colon 96.3% | HCT-116 colon 57.3% | HCC-2998 colon 73.9% | KM12 colon 63.4% | MDA-MB-468 breast 15.5%
active: OVCAR-4 ovarian -4.14%

O=C(Nc1cccc([N+](=O)[O-])c1)Nc1cccc([N+](=O)[O-])c1
7.95% (active) and 24.6% (inactive): MDA-MB-468 breast
inactive: SR leukemia 88.7% | RPMI-8226 leukemia 31.9% | OVCAR-8 ovarian 88.7% | OVCAR-5 ovarian 94.1% | OVCAR-4 ovarian 73.6% | SK-OV-3 ovarian 129% | IGROV1 ovarian 88.6% | OVCAR-3 ovarian 60.7% | HS 578T breast 92.5% | NCI/ADR-RES ovarian 65.4% | T-47D breast 40.6% | BT-549 breast 67.1% | MDA-MB-435 melanoma 90.3% | SW-620 colon 87.9% | HCT-116 colon 54.4% | HCC-2998 colon 88% | KM12 colon 70.6%

CCOC(=O)C1=C(N)N(c2ccc(C)cc2)C2=C(C(=O)CC(C)(C)C2)C1c1ccccc1OC (configuration not stated)
inactive: SR leukemia 92.1% | RPMI-8226 leukemia 96.2% | OVCAR-8 ovarian 110% | OVCAR-5 ovarian 104% | OVCAR-4 ovarian 108% | SK-OV-3 ovarian 103% | IGROV1 ovarian 98.6% | OVCAR-3 ovarian 118% | HS 578T breast 102% | NCI/ADR-RES ovarian 99.7% | T-47D breast 97.8% | BT-549 breast 95.7% | MDA-MB-435 melanoma 111% | SW-620 colon 105% | MCF7 breast 93.5% | HCT-116 colon 103% | HCC-2998 colon 106% | KM12 colon 108% | MDA-MB-468 breast 101%

Nc1nc(Nc2ccccc2)nn1Cc1c(Cl)cccc1Cl
active: MDA-MB-468 breast 5.3%
inactive: SR leukemia 25% | RPMI-8226 leukemia 27.1% | OVCAR-8 ovarian 42.3% | OVCAR-5 ovarian 46.6% | OVCAR-4 ovarian 39.7% | SK-OV-3 ovarian 51.3% | IGROV1 ovarian 11.2% | OVCAR-3 ovarian 54.6% | HS 578T breast 29.3% | NCI/ADR-RES ovarian 10.6% | T-47D breast 15% | BT-549 breast 23.6% | MDA-MB-435 melanoma 48.4% | MCF7 breast 16% | HCT-116 colon 22.4% | HCC-2998 colon 15.2% | KM12 colon 13%

O=C(CSc1nnc(-c2c[nH]c3ccccc23)n1-c1ccccc1)Nc1ccc(C(=O)/C=C/c2ccccc2Cl)cc1
inactive: SR leukemia 71.6% | RPMI-8226 leukemia 40.3% | OVCAR-8 ovarian 61.7% | OVCAR-5 ovarian 101% | OVCAR-4 ovarian 79.1% | SK-OV-3 ovarian 95.2% | IGROV1 ovarian 95.1% | OVCAR-3 ovarian 80.6% | HS 578T breast 86.4% | NCI/ADR-RES ovarian 92.4% | T-47D breast 43.1% | BT-549 breast 84.4% | MDA-MB-435 melanoma 65.8% | SW-620 colon 87.6% | HCT-116 colon 22.1% | HCC-2998 colon 94.6% | KM12 colon 74.7% | MDA-MB-468 breast 72.1%

CN(CCO)c1oc(-c2ccccc2)nc1[P+](c1ccccc1)(c1ccccc1)c1ccccc1
active: SR leukemia 5.21% | RPMI-8226 leukemia 7.8% | SK-OV-3 ovarian -13.5% | IGROV1 ovarian 6.36% | OVCAR-3 ovarian -0.969% | HS 578T breast -11.4% | T-47D breast 0.664% | BT-549 breast -22.5% | MDA-MB-435 melanoma 2.53% | MCF7 breast 0.978% | HCT-116 colon 6.5% | KM12 colon -39.4% | MDA-MB-468 breast -55.9%
inactive: OVCAR-8 ovarian 12.3% | OVCAR-5 ovarian 16.2% | OVCAR-4 ovarian 15.1% | NCI/ADR-RES ovarian 96.6% | SW-620 colon 11.5% | HCC-2998 colon 10.8%

CC(C)C1=C[C@@]23CC[C@@H]4[C@](C)(CCC[C@]4(C)C(=O)NCc4ccccc4)[C@H]2C[C@@H]1[C@H]1C(=O)OC(=O)[C@H]13
active: SR leukemia 6.39%
inactive: RPMI-8226 leukemia 24.7% | OVCAR-8 ovarian 42.7% | OVCAR-5 ovarian 93.6% | OVCAR-4 ovarian 49.8% | SK-OV-3 ovarian 74.5% | IGROV1 ovarian 31.1% | OVCAR-3 ovarian 42% | HS 578T breast 44.6% | NCI/ADR-RES ovarian 37.4% | T-47D breast 56% | BT-549 breast 69.6% | MDA-MB-435 melanoma 49.6% | SW-620 colon 54.2% | HCT-116 colon 23.1% | HCC-2998 colon 53.8% | KM12 colon 24.9% | MDA-MB-468 breast 41.5%

COc1ccc2[nH]cc(/C=N/Nc3ccc(Br)cn3)c2c1
inactive: OVCAR-8 ovarian 34% | OVCAR-5 ovarian 55.3% | OVCAR-4 ovarian 53.2% | SK-OV-3 ovarian 65.7% | IGROV1 ovarian 10.3% | OVCAR-3 ovarian 31.1% | HS 578T breast 25.8% | T-47D breast 22.3% | MDA-MB-435 melanoma 13.8% | SW-620 colon 19.2% | HCC-2998 colon 10.2%
active: SR leukemia 3.07% | RPMI-8226 leukemia -11.4% | NCI/ADR-RES ovarian 7.9% | BT-549 breast -2.65% | MCF7 breast 3.69% | HCT-116 colon 8.63% | KM12 colon -0.565% | MDA-MB-468 breast -40.9%

O=C(/C=C/Nc1ccc(F)cc1F)c1ccc2c(c1)Nc1ccccc1S2
active: MDA-MB-435 melanoma 9.72%
inactive: SR leukemia 31.7% | RPMI-8226 leukemia 78.2% | OVCAR-8 ovarian 64.6% | OVCAR-5 ovarian 86.8% | OVCAR-4 ovarian 68.2% | SK-OV-3 ovarian 95.2% | IGROV1 ovarian 77.9% | OVCAR-3 ovarian 100% | HS 578T breast 63% | NCI/ADR-RES ovarian 57.1% | T-47D breast 80.1% | BT-549 breast 85.7% | MCF7 breast 37.9% | HCT-116 colon 58.6% | HCC-2998 colon 79.7% | KM12 colon 51.6% | MDA-MB-468 breast 41.9%
